# Where “and” joins values, the source holds several entries; their conditions need not be identical. Equal values may be shown once. Among all 350,000 compounds or so, about 31,000 (8.9%) were called active. Inconclusive results (about 15%) are left out. Calls come from the whole dose curve; as a rule, active = well fitted inhibition curve with a large enough effect; inconclusive = small, poorly fitted or top-dose-only effect; inactive = no such curve, though single readings can be large or run the other way. Many of the other results were omitted from the sample, so actives are more common in it than they were. Where a structure was tested more than once in an assay, its records may differ in their call.
# Target: Histone-lysine N-methyltransferase EHMT2 (Homo sapiens) (UniProt Q96KQ7)
# Assay: qHTS Assay for Inhibitors of Histone Lysine Methyltransferase G9a; note: nearly all actives have a fitted effect of over 75% in size
# Details: G9a H3K9 monomethylation, AlphaScreen, 2 h; series mostly up to 59 µM; activity, negative = inhibition: at the top concentration
# Procedure, shortened: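 Enzyme 20 nM + cpd, 15 min RT; add b-H3K9 pep 500 nM / SAM 20 uM; 2 h RT; anti-H3K9me1 Ab 0.5 ug/mL + SA donor / anti-rabbit acceptor beads 20 ug/mL each, 10 min; AlphaScreen read.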
# % is set by controls: 0 for no effect and ±100 for the full control effect; potency is the fitted concentration of half-maximal effect.
# Sequence of Histone-lysine N-methyltransferase EHMT2 (Homo sapiens) (Q96KQ7 913-1193 limits assumed): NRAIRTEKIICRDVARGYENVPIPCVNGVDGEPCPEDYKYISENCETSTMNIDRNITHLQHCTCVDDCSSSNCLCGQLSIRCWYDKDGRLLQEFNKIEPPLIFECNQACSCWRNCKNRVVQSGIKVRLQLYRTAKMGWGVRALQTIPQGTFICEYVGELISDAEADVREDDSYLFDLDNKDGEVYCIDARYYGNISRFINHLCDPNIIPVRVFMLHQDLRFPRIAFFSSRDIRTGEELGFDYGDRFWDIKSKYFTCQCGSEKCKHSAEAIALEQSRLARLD
SMILES,"activity, negative = inhibition",Potency
O=C(c1ccc2ccccc2n1)N1CCN(c2ccccc2Cl)CC1,–,44.7 µM (active)
CC(=O)N1c2ccc(S(=O)(=O)N3CCCC(C(=O)NCc4ccc(Cl)cc4)C3)cc2CC1C (configuration not stated),10.1% (inactive),–
Cc1ccc(Cn2ccc(NC(=O)c3cc(C(C)C)on3)n2)cc1,-37.2% [at 102 µM] (inactive),–
COc1ccccc1CNC(=O)CCCn1c(=O)c2ccccc2n(CC(=O)Nc2ccc(C)cc2Cl)c1=O,3.86% (inactive),–
COc1ccccc1CNC(=O)C(=O)NCC(c1ccco1)S(=O)(=O)c1ccc(F)cc1 (configuration not stated),-4.12% (inactive),–
COc1ccc(S(=O)(=O)N2CCN(CC(=O)NCC3(N4CCOCC4)CCCCC3)CC2)cc1,-3.79% [at 12.7 µM] (inactive),–
Cc1ccc2ncc(C(=O)Nc3ccc(OC(F)(F)F)cc3)c(=O)n2c1,-23.6% (inactive),–
CC[C@@]12C(=O)N(c3ccccc3)C(=O)N1[C@H](c1ccc(Br)cc1)[C@@H]1C(=O)N(C(C)(C)C)C(=O)[C@@H]12,53.8% [at 2.33 µM] (inactive),–
O=C(Nc1nc(-c2ccco2)c(-c2ccco2)s1)c1ccco1,16.3% [at 2.33 µM] (inactive),–
Cc1ccc(NC(=O)c2cccc(N(C)C)c2)cc1NC(=O)c1ccc(O)cc1,–,inactive and 14.1 µM (active)
CCOC(=O)c1ccccc1N1C(=O)C2Sc3[nH]c(=O)sc3C(/C=C/c3ccccc3)C2C1=O (configuration not stated),–,3.16 µM (active)
O=C(CN1CCCSc2ccccc21)N1CCN(S(=O)(=O)c2ccccc2)CC1,–,56.2 µM (active)
COc1cc2ccccc2cc1C(=O)N1CCOCC1,-27.4% [at 102 µM] (inactive),–
O=S(=O)(NCC(c1ccco1)N1CCOCC1)c1cc(F)ccc1F (configuration not stated),-0.918% (inactive),–
CN(Cc1ccccc1)C(=O)c1cn(C)c2ccc(S(=O)(=O)N(C)C3CCCCC3)cc2c1=O,-1.49% (inactive),–
COCc1nnc(NC(=O)c2ccc3c(c2)OCO3)s1,-43.4% [at 102 µM] (inactive),–
N#C/C(=C\c1ccc(O)c(O)c1)C(=O)NCc1ccccc1,–,5.01 µM (active) and 5.62 µM (active) and 4.74 µM (active)
COc1ccc(S(=O)(=O)Nc2c(C)n(C)n(-c3ccccc3)c2=O)cc1,-5.42% (inactive),–
Cc1ccc(C2NC(C(=O)O)CS2)cc1 (configuration not stated),–,31.6 µM (active)
CN(C)CCCn1c(SCc2ccc(Cl)cc2)nnc1-c1ccncc1,14% [at 0.501 µM] (inactive),–
CCN(c1ccccc1)S(=O)(=O)c1ccc(OCC(=O)N2CCCC2)cc1,12.7% [at 2.33 µM] (inactive),–
CN(CC(=O)Nc1ccccc1C(F)(F)F)C(=O)Cc1ccccc1F,–,50.1 µM (active)
O=c1[nH]c(SCc2ccccc2)nnc1-c1ccccc1,10% (inactive),–
O=C(CCN1C(=O)C2CCCCC2C1=O)Nc1ccc(OC(F)F)cc1 (configuration not stated),-6.31% [at 102 µM] (inactive),–

SMILES,"activity, negative = inhibition",Potency
COc1ccc(NC(=O)c2ccc3nc(CCc4ccccc4)oc3c2)c(OC)c1,6.98% (inactive),–
Cn1c(SCC(=O)N2CCOCC2)nnc1-c1ccc(NC(=O)c2ccccc2F)cc1,–,50.1 µM (active)
COc1ccccc1-n1c(-c2ccc(C)cc2)cn2c3c(=O)n(C)c(=O)n(C)c3nc12,-26.8% (inactive),–
COc1ccc(-c2cn[nH]c2-c2ccc(OC)cc2)cc1,-3.6% [at 102 µM] (inactive),–
CCOc1ccc(S(=O)(=O)c2cn(Cc3ccc(OC)cc3)c3ccc(F)cc3c2=O)cc1,-8% (inactive),–
CC(C)C(=O)Nc1cccc(C(=O)Nc2ccc3c(c2)OCO3)c1,-5.76% [at 102 µM] (inactive),–
CCN1C(=O)[C@H]2[C@@H](c3ccc(-c4ccc(OC)cc4)cc3)N[C@@](Cc3ccccc3)(C(=O)OC)[C@H]2C1=O,-6.39% [at 2.33 µM] (inactive),–
COCCCn1c(SCC(=O)NC2CCCC2)nnc1-c1ccccc1,23% [at 102 µM] (inactive),–
COC(=O)Cc1ccc(OC(=O)C2CCN(S(=O)(=O)c3ccc(OC)c(OC)c3)CC2)cc1,13.8% [at 12.7 µM] (inactive),–
CN1CCN(c2ccc(S(=O)(=O)Nc3ccccc3)cc2[N+](=O)[O-])CC1,-2.72% (inactive),–
COc1ccc2cc(C(=O)NCC3CCCO3)[nH]c2c1 (configuration not stated),20.9% [at 102 µM] (inactive),–
COc1ccc(-c2nn3c(-c4ccc(OC)cc4)nnc3c3ccccc23)cc1,16.8% (inactive),–
COc1cc(OC)cc(C(=O)NNC(=O)CCOc2ccccc2OC)c1,10.9% (inactive),–
COc1ccc(Cc2nc3ccc(C(=O)NCc4ccc(OC)cc4OC)cc3o2)cc1,3.04% (inactive),–
CCOc1cc(/C=N/NC(=O)c2cccc(S(=O)(=O)N3CCOCC3)c2)ccc1OCC(=O)N(C)C,-7.27% [at 102 µM] (inactive),–
COc1ccc(-c2nc(SCC(=O)N3CCCC3)n[nH]2)cc1,21.1% [at 102 µM] (inactive),–
COc1ccc(OC)c(-n2nnc(-c3nc(-c4cc(OC)c(OC)c(OC)c4)no3)c2C)c1,-32.2% (inactive),–
CCOC(=O)c1sc(=S)n2c1[nH]c(=O)c1ccc(C(=O)OC)cc12,–,7.94 µM (active)
Clc1c(OCCCn2ccnc2)ccc2ccccc12,–,79.4 µM (active)
COc1ccc(OC(C)C(=O)NCCc2nc3ccccc3[nH]2)cc1 (configuration not stated),-6.9% [at 102 µM] (inactive),–
O=C(CN1CCN(c2ccccc2)CC1)Nc1ccc(F)cc1,15.6% [at 102 µM] (inactive),–
Cc1ccccc1CNC(=O)c1ccc(NC(=O)N2CCCCc3ccccc32)cc1,15.8% (inactive),–
Cc1ccc(Cl)cc1NC(=O)CN1CCN(S(=O)(=O)N2CCOCC2)CC1,1.26% [at 102 µM] (inactive),–
